# 697 NFkB inh – lowers PMA/ionomycin-induced NF-kB signal in 697 B cells; 697 B-cell NF-kB luciferase reporter, 16 h; inhibition, % at 4 µM; 0.33% of 330,000 active; in the data active = inhibition above about 35%
# Gli-Sufu antag – blocks Gli-Sufu signaling in a luciferase reporter. AID 588413. 0.74% of 340,000 active. Sufu-KO-LIGHT fibroblasts, Gli luciferase reporter luminescence. inhibition, % at 5 µM;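 active = inhibition above about 55%, limit read from the data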;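 note: 0% = DMSO-treated cells and 100% = wells with medium but no cells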
# Jurkat NFkB inh – inhibitors of the PMA/ionomycin-induced NF-kB reporter in Jurkat cells. PMA/ionomycin-induced NF-kB luciferase reporter, luminescence. inhibition, % at 4 µM. 0.53% of 330,000 active. AID 435003; in the data active = inhibition above about 50%
# GalR3 antagonist – human GalR3 antagonism. O60755. HEK293 GalR3-CNG cAMP membrane potential fluorescence; galR3 body fused to GalR1 C-terminus. inhibition, % at 3 µM. 0.44% of 360,000 active. AID 651719;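 active = inhibition above the screen-wide average plus 3 SD, cut at about 13% in these data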;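 note: forskolin and galanin both at EC90 stimulate the cells; cAMP rise reported by CNG channel membrane potential dye signal; 0% = forskolin plus galanin with DMSO and 100% = forskolin alone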
# Target sequence (O60755 1-299 limits assumed): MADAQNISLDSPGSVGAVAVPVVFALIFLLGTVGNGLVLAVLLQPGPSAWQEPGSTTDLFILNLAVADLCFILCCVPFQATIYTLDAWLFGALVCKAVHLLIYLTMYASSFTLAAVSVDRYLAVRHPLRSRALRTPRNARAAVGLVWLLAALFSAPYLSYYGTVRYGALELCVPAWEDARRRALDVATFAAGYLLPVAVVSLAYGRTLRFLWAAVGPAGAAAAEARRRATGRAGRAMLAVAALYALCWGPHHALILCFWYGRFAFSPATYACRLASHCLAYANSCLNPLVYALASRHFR
# COUP-TFII inh – inhibitors of human COUP-TFII (NR2F2). P24468. HEK293T NGFI-A luciferase reporter, luminescence. inhibition, % at 8.6 µM. 0.7% of 370,000 active;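 active = inhibition above a per-plate cutoff, mean inhibition of test wells between control levels plus 3 SD, cut at about 38% in these data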;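 note: cells cotransfected with COUP-TFII expression vector driving the NGFI-A reporter; 0% = median of COUP-TF2 test wells and 100% = reporter-only cells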
# Target sequence (P24468 whole entry, looked up): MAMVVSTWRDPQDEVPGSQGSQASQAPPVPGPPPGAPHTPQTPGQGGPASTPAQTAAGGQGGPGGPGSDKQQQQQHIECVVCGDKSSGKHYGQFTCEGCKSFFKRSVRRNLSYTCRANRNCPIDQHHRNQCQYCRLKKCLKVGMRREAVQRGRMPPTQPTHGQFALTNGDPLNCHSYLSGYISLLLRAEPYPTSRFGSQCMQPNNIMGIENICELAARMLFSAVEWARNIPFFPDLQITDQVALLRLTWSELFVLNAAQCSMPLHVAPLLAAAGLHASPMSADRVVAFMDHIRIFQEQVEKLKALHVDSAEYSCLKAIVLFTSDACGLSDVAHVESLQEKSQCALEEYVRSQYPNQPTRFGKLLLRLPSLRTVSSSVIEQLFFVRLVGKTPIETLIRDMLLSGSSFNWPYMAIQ
# Jurkat NFkB conf – inhibitors of the PMA/ionomycin-induced NF-kB reporter in Jurkat cells, retest | shares compounds with Jurkat NFkB inh | Jurkat NF-kB luciferase, 16 h | inhibition, % at 4 µM | 27% of 2,700 active | AID 435020;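 active = inhibition reaching about 45% at 4 µM in either replicate, limit read from the data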;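 note: plate controls were PMA/ionomycin stimulated DMSO wells for no effect and unstimulated DMSO wells for full effect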
# 697 NFkB conf – inhibitors of the PMA/ionomycin-induced NF-kB reporter in 697 B cells, retest; shares compounds with 697 NFkB inh; 697 B-cell NF-kB luciferase, 16 h; inhibition, % at 4 µM; 35% of 2,000 active; AID 449746; in the data active = inhibition mostly above about 28%, no sharp cut-off; inactive = mostly below about 22%
# Gli-Sufu confirm – confirmation of Gli-SUFU pathway antagonists. 40% of 2,500 active. Sufu-KO-LIGHT cells, Gli luciferase reporter, luminescence. AID 602428. inhibition, % at 5 µM. shares compounds with Gli-Sufu antag;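 active = mean inhibition at 5 µM reaching about 45%, limit read from the data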;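 note: plate controls were DMSO-treated cells for no effect and wells lacking cells for full effect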
# Gli cytotox – cytotoxic in Gli-SUFU antagonist counter-screen; shares compounds with Gli-Sufu antag; cytotoxicity, % at 5 µM; AID 651994; 32% of 2,500 active; Sufu-KO-LIGHT cells cytotoxicity, ATP luminescence;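 active = mean cytotoxicity at 5 µM above about 25%, limit read from the data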;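 note: cells exposed to compound overnight for roughly 16 to 18 hours; plate controls were DMSO wells with cells for no effect and medium without cells for full effect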
# Wnt3a cs – inhibits Wnt3a reporter, counter-screen for Gli-SUFU antagonists; shares compounds with Gli-Sufu antag; Wnt-LIGHT cells, Wnt3a-driven luciferase reporter, luminescence; inhibition, % at 6.25 µM; 20% of 2,500 active;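 active = mean inhibition above about 25%, limit read from the data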
# GalR3 conf – GalR3 (human) antagonism, confirmation | inhibition, % at 3 µM | AID 652245 | shares compounds with GalR3 antagonist | 59% of 1,600 active | HEK293 GalR3 CNG cAMP biosensor, membrane potential fluorescence; galR3 fused to GalR1 carboxy tail; challenged with forskolin and galanin at EC90;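 active = inhibition above the primary screen's cutoff, the mean inhibition of all screened compounds plus 3 SD, cut at about 13% in these data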;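 note: 0% = forskolin plus galanin and 100% = forskolin alone with DMSO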
# CNG parental – acts as nonspecific agonist in parental HEK-CNG cells. shares compounds with GalR3 antagonist. HEK293-CNG parental cells, cAMP membrane potential fluorescence; normalised: DMSO wells 0%, forskolin wells 100%. activation, % at 3 µM. 10% of 1,600 active. AID 652268; in the data active = activation above about 1.3%
# VP16 Luc counter – counter-screen for COUP-TFII antagonists: inhibitors of VP16. shares compounds with COUP-TFII inh. AID 687007. inhibition, % at 8.5 µM. 25% of 2,500 active. HEK293 Gal4-VP16 luciferase reporter, luminescence; in the data active = inhibition above about 13%
# NR2F2 inh conf – COUP-TFII (NR2F2) inhibition, confirmation assay; shares compounds with COUP-TFII inh; HEK293 NGFI-A luciferase reporter, luminescence; inhibition, % at 8.5 µM; 45% of 2,500 active; AID 687008;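 active = mean inhibition over three repeats above a set limit taken from the earlier primary screen, cut at about 38% in these data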;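 note: 100% = cells given the luciferase reporter alone without the COUP-TF2 vector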
# An asterisk follows results filed as active; nt = no result given. In the library only some 2% were active in any assay of this set; here they are far more common.
SMILES,697 NFkB inh,Gli-Sufu antag,Jurkat NFkB inh,GalR3 antagonist,COUP-TFII inh,Jurkat NFkB conf,VP16 Luc counter,NR2F2 inh conf,others
Cc1ccc(S(=O)(=O)NCc2ccncc2)c(C)c1C,30.6,75.8*,62.5*,85.9*,68.4*,67.9*,1.7,56.8*,Gli-Sufu confirm=73.8*;Gli cytotox=27.5*;Wnt3a cs=37.5*;GalR3 conf=110.6*;CNG parental=-0.8
CC(C)CCOc1cccc(OCC(=O)Nc2ccncc2)c1,-10.6,21.7,56.7*,91.5*,62.0*,64.8*,-2.5,55.1*,GalR3 conf=109.6*;CNG parental=-1.0
CCOC(=O)[C@@]12CCCC3=C1N(CCC3)C(=O)[C@H]2CC(=O)N1CCN(C(=O)C2CC2)CC1,nt,nt,nt,nt,-6.7,nt,nt,nt,
COc1ccc(-n2cc(-c3ccc(C)cc3)[n+]3c2SCC3)cc1,23.1,nt,59.6*,0.9,66.5*,55.7*,10.0,64.1*,
O=C(Nc1nc2ccccc2[nH]1)c1cccc(Br)c1,-207.2,-16.3,-151.8,-12.3,-44.6,-115.2,nt,nt,
CCC(C)(C)c1ccc(OCCCC[n+]2cccc(C)c2C)c(C(C)(C)CC)c1,34.2,84.9*,94.2*,15.1*,57.1*,74.5*,14.3*,59.9*,GalR3 conf=66.6*;CNG parental=1.3*
COc1ccc2c(c1)CCCC21SC(NC(C)=O)=NN1C(C)=O (stereo not given),-16.7,51.3,-2.6,1.4,10.8,nt,nt,nt,Gli-Sufu confirm=25.6;Gli cytotox=15.3;Wnt3a cs=10.1
COc1ccc(-c2csc(NC(=O)C3CCN(c4ncnc5sc(C)c(C)c45)CC3)n2)cc1OC,-5.7,72.4*,53.5*,-2.2,56.2*,39.0,12.4,87.5*,
COc1ccc(-n2nc3cc(C)c(N)c(Br)c3n2)cc1,-163.5,-69.4,-199.1,0.4,-39.8,-111.8,nt,nt,
CC(=O)c1ccc(NC(=O)c2ccc([N+](=O)[O-])o2)cc1,9.9,18.4,16.2,-9.8,-51.7,nt,nt,nt,
COc1ccc(Cn2ccc3ccc(-c4ccc5ccn(Cc6ccc(OC)cc6)c5c4)cc32)cc1,nt,nt,nt,nt,-3.6,nt,nt,nt,
Nc1ccc2c(c1)C(=O)C(=O)c1ccccc1-2,5.2,19.3,83.7*,0.8,102.1*,24.3,97.1*,109.7*,
COc1cc2ccccc2c2c1CCCC2=O,-66.3,4.4,-18.0,nt,-28.2,nt,nt,nt,GalR3 conf=-5.7;CNG parental=0.7
COC(=O)[C@]12C[C@H](CC(=O)NCc3ccc(C)o3)C(=O)N(CCC3=CCCCC3)C1=C[C@H](C1CCCC1)O[C@@H]2C,nt,nt,nt,nt,5.7,nt,nt,nt,
COc1ccc(CCNC(=O)c2ccccc2NC(=O)C2=C(C)OCCS2)c(OC)c1,-10.3,5.3,0.5,-5.3,4.6,nt,nt,nt,
COC(=O)c1c(-c2cccc3ccccc23)csc1NC(=O)Cc1ccc(OC)c(OC)c1,-4.5,25.2,53.1*,-0.9,41.3*,25.2,2.0,29.0,
O=[N+]([O-])c1ccc(CN2CCN(c3ccc([N+](=O)[O-])cc3)CC2)cc1,-14.7,19.9,60.2*,-13.1,39.8*,21.2,3.8,20.2,
CC(=C/c1ccccc1)/C=N/NC(=O)c1cccs1,-206.3,-51.2,-171.1,1.6,-53.0,-102.2,nt,nt,
CCOC(=O)c1csc(-n2nc(C)cc2C(F)(F)F)n1,11.3,24.4,-6.7,-1.4,0.1,nt,nt,nt,
COC(=O)[C@]12C[C@H](CC(=O)NCCC(C)C)C(=O)N(Cc3ccco3)C1=C[C@H](C(C)C)O[C@@H]2C1CC1,nt,nt,nt,nt,-2.3,nt,nt,nt,
CC(C)c1ccc(NC(=O)c2cccc(Br)c2)cc1,-207.5,-98.5,-234.4,-6.6,-41.8,-105.5,nt,nt,
CC(=O)Nc1ccc(Br)c2ccccc12,15.8,-4.4,-0.5,-1.5,4.7,nt,nt,nt,
CCOc1ccc(-c2nnc(-c3cccs3)o2)cc1,-251.2,-96.3,-93.3,-2.6,-42.7,nt,nt,nt,697 NFkB conf=-212.4
Cc1ccc(C(=O)N/N=C/c2ccc([N+](=O)[O-])s2)cc1,38.2*,-28.8,64.4*,-0.5,53.5*,48.5*,84.5*,92.6*,697 NFkB conf=16.1
COc1ccc(C2=Nn3c([n+](C)c4ccccc43)SC2)cc1,24.6,81.4*,54.0*,-3.0,73.1*,63.5*,9.8,65.4*,Gli-Sufu confirm=85.9*;Gli cytotox=17.3;Wnt3a cs=39.6*
SMILES,697 NFkB inh,Gli-Sufu antag,Jurkat NFkB inh,GalR3 antagonist,COUP-TFII inh,Jurkat NFkB conf,VP16 Luc counter,NR2F2 inh conf,others
COc1ccc(CN(CCN2CCOCC2)C(=O)c2ccccc2C)cc1OC,nt,nt,nt,nt,-1.7,nt,nt,nt,
O=C(Nc1ccc(S(=O)(=O)N2CCCC2)cc1)c1ccc(CN2CCc3ccccc3C2)cc1,-15.2,51.5,74.5*,95.9*,76.7*,75.1*,-0.3,70.9*,GalR3 conf=104.8*;CNG parental=-0.7
Cc1ccccc1NC(=O)c1[nH]cnc1C(=O)NN,-2.1,0.9,-48.4,0.0,15.4,nt,nt,nt,
N#Cc1ccc(/C=C2\CC3(OC(=O)C4CCCC4)CCCN2C3)cc1 (stereo not given),nt,nt,nt,nt,9.3,nt,nt,nt,
O=C(Nc1cccc2ccccc12)c1ccc(OC(=S)N2CCOCC2)cc1,-365.6,-32.6,-130.0,-4.5,-17.1,nt,nt,nt,697 NFkB conf=-418.6
CC(=O)N1c2ccc(S(=O)(=O)N3CCC(C(=O)Nc4cccc(C)n4)CC3)cc2CC1C (stereo not given),-7.2,52.5,53.8*,51.4*,54.1*,50.4*,6.7,54.2*,GalR3 conf=93.7*;CNG parental=-0.5
Cc1ccc2c(c1)N(C)/C(=C/c1cccc[n+]1C)S2,9.2,81.9*,74.5*,-7.2,57.1*,16.6,-0.1,42.5*,
CN(Cc1ccccc1)C1=CC(=[N+]2CCCC2)CC(C)(C)C1,19.3,90.7*,61.9*,58.9*,72.5*,59.1*,15.3*,64.3*,Gli-Sufu confirm=87.7*;Gli cytotox=27.2*;Wnt3a cs=48.3*;GalR3 conf=65.3*;CNG parental=2.3*
O=C(CSc1nnnn1C1CC2CCC1C2)Nc1ccnc2ccccc12 (stereo not given),94.6*,82.5*,82.7*,88.7*,72.0*,70.9*,2.2,69.9*,697 NFkB conf=95.9*;Gli-Sufu confirm=84.9*;Gli cytotox=35.1*;Wnt3a cs=6.2;GalR3 conf=117.1*;CNG parental=0.6
CNC(=O)CCc1nc(-c2ccc(C(C)C)cc2)no1,nt,nt,nt,nt,-16.3,nt,nt,nt,

# Assay outcomes deposited in PubChem by several laboratories.
